The text below walks through data of PubChem BioAssay (NCI).

Compounds without any hit were thinned out: in the full panel of roughly 79,000, 15% have a hit. Activity calls are given as the source filed them. Cut-off read from the data, not from the text of the source: active = growth inhibition above about 70%; inactive = the rest.

This test in a line: NCI Yeast Anticancer Drug Screen. Data for the cln2 rad14 strain (AID 165).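 Note: 0% = growth equal to vehicle treated cultures.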 Conditions: S. cerevisiae cln2 rad14 strain, at 50.0 µM, active compounds read high. On the procedure: Growth inhibition of yeast strains with defined genetic alterations is measured as a screen for potential anti-cancer activity. Selected strains with alterations in DNA damage repair or cell cycle control were exposed to compounds and growth inhibition was measured relative to vehicle treated controls. The strain used in this assay is cln2 rad14
Take `COc1ccc(/C=N/n2cnc3c(c2=O)SC(=C(C#N)C#N)N3c2ccccc2)cc1`: the growth inhibition is -16.1% (inactive).
The same measure for `CCC/C=N/NC(=O)CCCCCCCCCCCCCCCCC`: -8.2% (inactive); for `CCS(=O)(=O)c1ccc(NC(=O)OCc2ccccc2)cc1`: -4.4% (inactive).
As to `CSC(C(=O)O)c1cc(-c2c(Cl)cccc2Cl)no1` (stereo not given), the growth inhibition is 8.85% (inactive).
In the case of `CC(C)(c1ccccc1)[Si](c1ccccc1)(c1ccccc1)c1ccccc1`, the growth inhibition is 3.2% (inactive).
`CCOC(C)C1C2CCCCC21` (stereo not given): the growth inhibition is -54% (inactive).
On to `CN(C)c1nc(=NCc2cccs2)ss1`, for which the growth inhibition was 45.2% (inactive).
The same measure for `CC1=CC(C)(C)Nc2ccccc21`: -3.95% (inactive); for `O=C1c2cc(CCl)sc2C(=O)c2ccsc21`: 89.8% (active); for `NCCC(=O)O`: 12.1% (inactive).
In the case of `N#CCCC(=O)c1ccccc1`, the growth inhibition was -2.65% (inactive).
As for `Cc1ccc(-c2nn[nH]n2)cc1[N+](=O)[O-]`, the figure is -11% (inactive).
With `Nc1nc(-c2ccccc2)c(N=Nc2cccc(Cl)c2)s1`, the growth inhibition was -48% (inactive).
Consider `CC(C)OC(=O)NCc1cccs1`, for which the growth inhibition is -92.8% (inactive).
As for `Clc1ncnc2c1cnn2-c1ccccc1`, the figure is -30.9% (inactive); as for `CC(=NC1CCCCC1)c1ccccc1O`, -23.9% (inactive); as for `CC(=O)c1cc([N+](=O)[O-])c(O)cc1O`, -16.8% (inactive).
With `Cc1[nH]c2c(O)ccc(O)c2c1C`, the growth inhibition was -20.6% (inactive).
As to `NCCCCCC(N)=O`, the growth inhibition was 21.2% (inactive).
`N#Cc1ccccc1OCCCCOc1ccccc1C#N`: the growth inhibition is 14.2% (inactive).
As for `CCCCCCCCCCCCC/C=C/CC(CC(=O)Nc1ccc(-n2c(=O)cc(C)n2C)cc1)C(=O)O` (stereo not given), the figure is 21.2% (inactive); as for `Cc1cccc(-c2cc3cccnc3nc2NN=O)c1C`, 39.3% (inactive).
As for `S=C1SCCCN1c1ccccc1`, the growth inhibition was -14.5% (inactive).
As for `O=C(Nc1cc(Br)c2cccc3c2c1CC3)c1ccccc1`, the figure is -5.25% (inactive).
For the compound `CCN(CC)CCCN1CC(=O)N2CCCCN2C(=O)C1`, the growth inhibition is 6.15% (inactive).
In the case of `O=NN(Cc1ccccc1)c1ccc(OCc2ccccc2)c(NC(=O)CCC2OCCO2)c1`, the growth inhibition was 7.05% (inactive).
As for `O=P1(c2ccccc2)c2ccccc2CCc2ccccc21`, the growth inhibition is 22.1% (inactive).
`Cc1ccncc1C#N`: the growth inhibition was 6.55% (inactive).
Take `C/C(=N/NC(=O)c1ccccc1)C(=O)c1ccccc1`: the growth inhibition is -1.2% (inactive).
With `CC(NNC(=S)N1CCCCCC1)c1cccc[n+]1[O-]` (stereo not given), the growth inhibition was 97.6% (active).
The same measure for `CN(C)C1CS(=O)(=O)OC2=C1CCSc1ccccc12` (stereo not given): -84.7% (inactive); for `O=[N+]([O-])CC1CCCCC1`: 14.3% (inactive).
The same measure for `COC(=O)/C=C1\C(=O)c2ccccc2-c2ccccc21`: 20.3% (inactive).
In the case of `O=C(Nc1ccccc1)OCc1cnc2ccccc2c1`, the growth inhibition was -9.4% (inactive).
Take `CCOC(=O)CCC1(C(=O)OC)C(=O)CCCCCCCC1C(=O)OC` (stereo not given): the growth inhibition is 20.6% (inactive).
For `COc1cc2c(cc1OC)C1CCN3C(=O)CCC3[N+]1(C)CC2` (stereo not given), the growth inhibition was -4.3% (inactive).
On to `CC(=O)Nc1ccc(S(=O)(=O)/C(=C\c2ccc(Cl)o2)c2ccc([N+](=O)[O-])o2)cc1`, for which the growth inhibition was 57.5% (inactive).
Turning to `Cc1ccc(N=NN(C)C)cc1`, the growth inhibition was -2.6% (inactive).
As for `COc1ccc(N2C(=O)CC(c3cc(OC)c(OC)c(OC)c3)CC2=O)cc1`, the figure is 3.1% (inactive); as for `O=C(O)c1ccc([N+](=O)[O-])cc1Cl`, 8.15% (inactive).
